Measurements taken from PubChem BioAssay (Tox21).
Results filed as inconclusive are left out. The source made the active and inactive calls. Unless noted, calls follow the shape of the dose curve; as a rule, active = well fitted curve in the direction sought with a large enough effect in the repeat runs; inconclusive = weak or mixed curves; inactive = no such curve, though single readings can be large; an effect the other way counts as inactive or inconclusive.

Columns and labels:
[1] = qHTS assay to identify small molecule antagonists of the glucocorticoid receptor (GR) signaling pathway - cell viability counter screen (AID 720693); also: nearly all actives have a fitted effect of over 55% in size
[2] = qHTS assay for identifying genotoxic compounds that show differential cytotoxicity against isogenic chicken DT40 cell lines with known DNA damage response pathways - wild type cell line (AID 743012); also: nearly all actives have a fitted effect of over 60% in size
In short: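 Luminescent ATP viability signal (CellTiter-Glo, 30 min RT) recorded after wild type DT40 cells were incubated with compounds for 40 h at 37 C/5% CO2.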

[3] = qHTS assay for identifying genotoxic compounds that show differential cytotoxicity against isogenic chicken DT40 cell lines with known DNA damage response pathways - Rad54/Ku70 mutant cell line (AID 743015); also: nearly all actives have a fitted effect of over 60% in size
[4] = qHTS assay to identify small molecule antagonists of the androgen receptor (AR) signaling pathway - cell viability counter screen (AID 743033; also: nearly all actives have a fitted effect of over 45% in size)
[5] = biological target: Androgen receptor (Homo sapiens) (UniProt P10275); experiment: qHTS assay to identify small molecule antagonists of the androgen receptor (AR) signaling pathway (AID 743035; active = well fitted inhibition curve with a large enough effect in the signal ratio in the repeat runs, not every such curve was filed as active; the % refers to the signal ratio)
Androgen receptor (Homo sapiens), sequence (P10275 whole entry, looked up): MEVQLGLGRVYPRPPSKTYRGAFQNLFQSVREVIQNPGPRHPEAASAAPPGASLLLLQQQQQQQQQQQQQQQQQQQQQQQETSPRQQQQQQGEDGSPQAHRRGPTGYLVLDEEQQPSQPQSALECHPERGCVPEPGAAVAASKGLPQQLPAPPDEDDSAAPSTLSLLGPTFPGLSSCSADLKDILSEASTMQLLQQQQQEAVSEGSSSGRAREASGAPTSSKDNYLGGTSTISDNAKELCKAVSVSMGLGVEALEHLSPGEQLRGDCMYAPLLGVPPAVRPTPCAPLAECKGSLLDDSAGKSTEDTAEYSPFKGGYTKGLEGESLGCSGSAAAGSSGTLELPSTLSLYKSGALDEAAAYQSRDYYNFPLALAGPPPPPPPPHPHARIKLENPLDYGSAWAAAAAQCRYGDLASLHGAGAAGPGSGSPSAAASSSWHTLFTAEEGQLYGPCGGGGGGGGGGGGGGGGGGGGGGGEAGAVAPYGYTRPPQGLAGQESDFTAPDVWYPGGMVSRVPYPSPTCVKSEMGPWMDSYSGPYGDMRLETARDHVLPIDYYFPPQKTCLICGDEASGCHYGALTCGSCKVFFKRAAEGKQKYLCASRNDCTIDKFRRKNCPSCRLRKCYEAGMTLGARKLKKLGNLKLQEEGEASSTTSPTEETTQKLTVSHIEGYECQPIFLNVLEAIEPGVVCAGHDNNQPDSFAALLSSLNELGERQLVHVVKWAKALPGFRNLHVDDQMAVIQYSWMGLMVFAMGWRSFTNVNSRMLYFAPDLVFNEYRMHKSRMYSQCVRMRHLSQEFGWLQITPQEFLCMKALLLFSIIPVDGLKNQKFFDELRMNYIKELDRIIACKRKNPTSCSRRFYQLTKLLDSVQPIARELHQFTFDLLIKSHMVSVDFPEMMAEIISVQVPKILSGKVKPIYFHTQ
In short: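 Quantitative HTS of the Tox21 10K library used HEK293 AR-UAS-bla cells stimulated with R1881 alongside compound for 16 h at 37C, followed by beta-lactamase FRET detection (LiveBLAzer B/G, 2 h, RT).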

[6] = biological target: Androgen receptor (Homo sapiens) (UniProt P10275); experiment: qHTS assay to identify small molecule agonists of the androgen receptor (AR) signaling pathway (AID 743036; active = well fitted activation curve with a large enough effect in the signal ratio in the repeat runs, with a control signal flat, not every such curve was filed as active; the % refers to the signal ratio)
In short: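 Following a 4 h settling period, AR-UAS-bla HEK293 cells were dosed with compounds for 16 h at 37C. A 2 h room-temperature incubation with LiveBLAzer B/G FRET substrate preceded the fluorescence measurement.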

[7] = biological target: Androgen receptor (Homo sapiens) (UniProt P10275); experiment: qHTS assay to identify small molecule agonists of the androgen receptor (AR) signaling pathway using the MDA cell line (AID 743040; also: nearly all actives have a fitted effect of over 20% in size)
In short: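 Luciferase agonist assay: 16 h compound exposure at 37C without CO2 in MDA-kb2 AR-luc cells, whose MMTV promoter responds to both AR and GR. Luminescence measured after 30 min room-temperature incubation with ONE-Glo.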

[8] = qHTS assay to identify small molecule antagonists of the androgen receptor (AR) signaling pathway using the MDA cell line - cell viability counter screen (AID 743041; also: nearly all actives have a fitted effect of over 45% in size)
In short: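 Viability read by CellTiter-Fluor fluorescence in the same wells as the antagonist screen, added after 15.5 h of a 16 h, 37C exposure. Human breast carcinoma MDA-kb2 AR-luc cells, compounds co-dosed with agonist R1881.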

[9] = qHTS assay to identify small molecule antagonists of the thyroid receptor (TR) signaling pathway (AID 743065); also: nearly all actives have a fitted effect of over 55% in size
In short: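 Antagonism measured as loss of luciferase signal in GH3 cells stably carrying a TRE-luciferase reporter, co-treated with compound and T3 (1 nM final) for 23.5 h at 37 C. Viability was read in the same well by CellTiter-Fluor.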

[10] = qHTS assay to identify small molecule antagonists of the estrogen receptor alpha (ER-alpha) signaling pathway - cell viability counter screen (AID 743074; calls by dose curve;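 also: HEK293 cells carrying ER-alpha-UAS-bla reporter stimulated with 17beta-estradiol; nearly all actives have a fitted effect of over 45% in size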)
[11] = qHTS assay to identify small molecule antagonists of the estrogen receptor alpha (ER-alpha) signaling pathway using the BG1 cell line - cell viability counter screen (AID 743081);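 also: compound given together with 17beta-estradiol as the ER stimulus; nearly all actives have a fitted effect of over 45% in size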
Aromatase (Homo sapiens) = Aromatase (Homo sapiens) (UniProt P11511); experiment: qHTS assay to identify aromatase inhibitors (AID 743083); also: nearly all actives have a fitted effect of over 55% in size
Aromatase (Homo sapiens), sequence (P11511 whole entry, looked up): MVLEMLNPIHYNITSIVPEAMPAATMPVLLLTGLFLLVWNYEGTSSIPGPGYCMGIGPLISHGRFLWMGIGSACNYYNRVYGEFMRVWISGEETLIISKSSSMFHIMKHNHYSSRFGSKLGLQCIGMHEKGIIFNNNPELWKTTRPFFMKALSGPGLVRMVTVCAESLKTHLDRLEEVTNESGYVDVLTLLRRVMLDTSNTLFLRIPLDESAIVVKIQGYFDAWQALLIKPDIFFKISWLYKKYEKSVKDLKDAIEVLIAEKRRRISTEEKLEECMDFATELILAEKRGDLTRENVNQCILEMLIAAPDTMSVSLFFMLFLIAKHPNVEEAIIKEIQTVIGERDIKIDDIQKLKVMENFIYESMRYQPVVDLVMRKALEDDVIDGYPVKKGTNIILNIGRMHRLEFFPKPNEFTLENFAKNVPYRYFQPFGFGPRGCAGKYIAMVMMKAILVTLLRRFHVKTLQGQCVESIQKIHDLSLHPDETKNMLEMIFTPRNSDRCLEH

[12] = qHTS assay to identify aromatase inhibitors - cell viability counter screen (AID 743084);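 also: cells stimulated with testosterone during compound exposure; nearly all actives have a fitted effect of over 55% in size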
[13] = qHTS assay to identify small molecule antagonists of the thyroid receptor (TR) signaling pathway - cell viability counter screen (AID 743064); also: nearly all actives have a fitted effect of over 50% in size
In short: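 CellTiter-Fluor readout, 30 min at 37 °C/5% CO2, following 23.5 h incubation of GH3.TRE-Luc cells with test compound and 1 nM T3 (final).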

[14] = test system: thyroid hormone receptor (rat, GH3 cells); experiment: qHTS assay to identify small molecule agonists of the thyroid receptor (TR) signaling pathway (AID 743066; calls by dose curve)
[15] = biological target: Estrogen receptor (Homo sapiens) (UniProt P03372); experiment: qHTS assay to identify small molecule agonists of the estrogen receptor alpha (ER-alpha) signaling pathway (AID 743075; calls by dose curve;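 also: HEK293 GripTite cells with ER-alpha and UAS-driven beta-lactamase reporter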; also: potency is read from the fitted curve at half-maximal effect)
Estrogen receptor (Homo sapiens), sequence (P03372 whole entry, looked up): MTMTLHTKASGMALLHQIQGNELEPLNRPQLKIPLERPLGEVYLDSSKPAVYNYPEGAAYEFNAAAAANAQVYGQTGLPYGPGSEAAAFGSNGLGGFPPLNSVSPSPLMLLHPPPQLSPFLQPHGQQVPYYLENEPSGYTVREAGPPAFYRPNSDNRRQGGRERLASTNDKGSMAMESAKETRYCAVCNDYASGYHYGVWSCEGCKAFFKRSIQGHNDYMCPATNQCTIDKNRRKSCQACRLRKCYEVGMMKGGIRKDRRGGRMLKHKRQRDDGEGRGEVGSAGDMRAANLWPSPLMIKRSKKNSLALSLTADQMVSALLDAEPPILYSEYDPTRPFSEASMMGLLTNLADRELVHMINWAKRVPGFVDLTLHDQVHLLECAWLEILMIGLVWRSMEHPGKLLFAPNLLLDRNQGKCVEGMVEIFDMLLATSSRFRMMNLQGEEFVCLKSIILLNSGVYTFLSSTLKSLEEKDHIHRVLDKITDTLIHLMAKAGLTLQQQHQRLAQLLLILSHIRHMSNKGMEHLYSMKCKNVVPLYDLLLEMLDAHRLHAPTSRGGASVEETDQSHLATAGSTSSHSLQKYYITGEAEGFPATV

[16] = biological target: Estrogen receptor (Homo sapiens) (UniProt P03372); experiment: qHTS assay to identify small molecule agonists of the estrogen receptor alpha (ER-alpha) signaling pathway using the BG1 cell line (AID 743079); settings: BG1Luc4E2 cells, ERE-luciferase agonist, 22 h; for activation: at 70.3 µM (top of the series); also: potency is read from the fitted curve at half-maximal effect; as to all read-outs here: nearly all actives have a fitted effect of over 20% in size
[17] = qHTS assay to identify small molecule antagonists of the estrogen receptor alpha (ER-alpha) signaling pathway using the BG1 cell line (AID 743080; calls by dose curve;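 also: BG1 cells stimulated with 17beta-estradiol alongside compound; nearly all actives have a fitted effect of over 25% in size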)
In short: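 After 5 days in phenol-red-free 10% charcoal-stripped FBS medium, BG1-Luc-4E2 cells were seeded, left 24 h at 37 C, co-treated with compounds and 17beta-estradiol for 21.5 h, then assayed for viability and luciferase.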

[18] = qHTS assay for identifying genotoxic compounds that show differential cytotoxicity against isogenic chicken DT40 cell lines with known DNA damage response pathways - Rev3 mutant cell line (AID 743014); also: nearly all actives have a fitted effect of over 55% in size
[19] = biological target: Estrogen receptor (Homo sapiens) (UniProt P03372); experiment: qHTS assay to identify small molecule antagonists of the estrogen receptor alpha (ER-alpha) signaling pathway (AID 743069; active = well fitted curve in the direction sought with a large enough effect in the signal ratio in the repeat runs, not every such curve was filed as active; the % refers to the signal ratio)
In short: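 Antagonist mode: compounds in DMSO were co-added with 17beta-estradiol to ER-alpha-bla HEK293 cells (2% charcoal-stripped serum) and left 18 h at 37C. Reporter inhibition was measured as FRET fluorescence after 2 h LiveBLAzer substrate at room temperature.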
% is scaled to controls: 0 for no effect and ±100 for the full control effect.

C[N+]1(C)CCCCC1
inactive: Potency [1] | Potency [2] | Potency [3] | Potency [4] | Potency [5] | outcome [6] | outcome [7] | Potency [8] | Potency [9] | Potency [10] | Potency [11] | Potency (Aromatase (Homo sapiens)) | Potency [12]

c1cncc([C@@H]2CCCCN2)c1
inactive: Potency [1] | Potency [2] | Potency [3] | Potency [4] | Potency [13] | Potency [9] | Potency [14] | Potency [10] | Potency [15] | activation [16] -1.75% | Potency [17] | Potency [11] | Potency (Aromatase (Homo sapiens)) | Potency [12]

CC(C)c1ccc(O)cc1
inactive: Potency [1] | Potency [2] | Potency [18] | Potency [4] | Potency [8] | Potency [13] | Potency [9] | Potency [14] | Potency [10] | Potency [11] | Potency (Aromatase (Homo sapiens)) | Potency [12]

O=C(O)C(Br)(Br)Br
inactive: Potency [1] | Potency [2] | Potency [3] | Potency [4] | Potency [13] | Potency [9] | Potency [14] | Potency [10] | Potency [15] | activation [16] 6.64% | Potency [17] | Potency [11] | Potency (Aromatase (Homo sapiens)) | Potency [12]

COc1cccc([C@@]2(O)CCCC[C@@H]2CN(C)C)c1
inactive: Potency [1] | Potency [2] | Potency [3] | Potency [4] | Potency [5] | outcome [6] | outcome [7] | Potency [8] | Potency [13] | Potency [9] | Potency [14] | Potency [10] | Potency [15] | activation [16] 7.73% | Potency [17] | Potency [11] | Potency (Aromatase (Homo sapiens))

[P]#[In]
inactive: Potency [1] | Potency [2] | Potency [3] | Potency [4] | Potency [8] | Potency [13] | Potency [9] | Potency [14] | Potency [10] | Potency [11] | Potency (Aromatase (Homo sapiens)) | Potency [12]

CC(C)(C1CCC(O)CC1)C1CCC(O)CC1 (stereo not drawn)
active: Potency [15] 49 µM [activator] | Potency [16] 54.5 µM
inactive: Potency [1] | Potency [2] | Potency [3] | Potency [4] | Potency [8] | Potency [13] | Potency [9] | Potency [14] | Potency [19] | Potency [10] | Potency [17] | Potency [11] | Potency (Aromatase (Homo sapiens)) | Potency [12]
